# Bioassay records: PubChem BioAssay, National Center for Advancing Translational Sciences (NCATS)
# GLP1R cytotox = qHTS of GLP-1 Receptor Inverse Agonists: Cytotox Screen; HEK293 cAMP-luciferase reporter cells, luminescence, 24 h; Potency, µM (top dose mostly 38.3 µM), for the others: at the highest dose activity change, negative = inhibition, most hits filed as inhibitors; 410,000 tested, 0.13% active;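 further: loss of luciferase light is scored as toxicity; on the % scale 0 is the no-effect control and ±100 the full control effect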
#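 A 23 nL compound transfer followed 12 hours of cell culture at 37 deg C; exposure then lasted 24 hr. Luciferase assay detection reagent was dispensed and plates read for luminescence after a 12 min room-temperature wait.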
# GLP1R inv ag = qHTS of GLP-1 Receptor Inverse Agonists (Inhibition Mode) | HEK293 GLP-1R CRE-luciferase, luminescence, 24 h; GLP-1R form is constitutively active | Potency, µM (series often up to 38.3 µM), for the others: top-dose activity change, negative = inhibition, hits mostly inhibitors | 410,000 tested, 1.6% active | AID 624417, 2012; further: on the % scale 0 is the no-effect control and ±100 the full control effect; nearly all actives have a fitted effect of over 55% in size
# Target sequence (P43220 whole entry, looked up): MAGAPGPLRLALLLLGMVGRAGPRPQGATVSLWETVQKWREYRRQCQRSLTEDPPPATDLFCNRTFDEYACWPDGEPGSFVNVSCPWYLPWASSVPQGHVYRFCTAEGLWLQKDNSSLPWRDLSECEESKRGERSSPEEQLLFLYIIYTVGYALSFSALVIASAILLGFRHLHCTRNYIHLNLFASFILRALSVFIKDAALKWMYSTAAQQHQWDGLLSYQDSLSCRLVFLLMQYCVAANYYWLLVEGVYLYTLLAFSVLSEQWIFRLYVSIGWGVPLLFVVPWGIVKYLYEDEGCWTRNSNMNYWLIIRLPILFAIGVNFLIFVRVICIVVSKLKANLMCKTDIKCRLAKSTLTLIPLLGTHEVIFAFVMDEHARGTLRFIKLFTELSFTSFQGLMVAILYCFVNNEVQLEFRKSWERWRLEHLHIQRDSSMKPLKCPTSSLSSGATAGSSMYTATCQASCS
#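 HEK293 cells stably co-expressing constitutively active GLP-1R and a cAMP-responsive luciferase reporter were seeded in DMEM with 10% Nu serum, given compounds after 12 h, and incubated 24 h at 37 deg C. Luminescence was then read.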
# GLP-1R agonist = qHTS of GLP-1 Receptor Agonists; Glucagon-like peptide 1 receptor (Homo sapiens), P43220; HEK293 GLP-1R CRE-luciferase, luminescence, 4-6 h; cells express a hypersensitive GLP-1R form; Potency, µM (series often up to 45.6 µM), for inactives: top-dose activation, hits mostly activators; 380,000 tested, 0.007% active; AID 624172, 2012; further: % of control where 0% means no effect
# PTHR1 ag = qHTS for PTHR1 Agonists: Primary Screen; Parathyroid hormone/parathyroid hormone-related peptide receptor (Homo sapiens), Q03431; HEK293 GP2 PTHR1 cells, GloSensor cAMP luminescence, 1 h; Potency, µM (series often up to 115 µM), for inactives: at the top dose activation, hits mostly activators; 410,000 tested, 0.075% active; further: nearly all actives have a fitted effect of over 55% in size
#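 HEK-293-derived GP2 cells expressing PTHR1 and a GloSensor cAMP reporter, 3,000/well, plated overnight, given luciferin plus IBMX (each 0.5 mM as added) for 1 h at 37 °C, then compound for 1 h at 37 °C. Luminescence was read after 15 min at room temperature.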
# Starred values were filed as active, the others as inactive; i = inactive; ? = inconclusive; / = no result shown; [ ] = dose if it differs, or a comment. Most compounds without a hit are left out; they make up all but 1.7% or so of the library. The call rests on the fitted dose curve; in most records, active means well fitted curve in the direction sought with a large enough effect; inconclusive means small, poorly fitted or top-dose-only effect, or another doubt; inactive means no such curve, though single readings can be large; an effect the other way counts as inactive or inconclusive. Potency means the concentration at half of the fitted maximal effect.
SMILES,GLP1R cytotox,GLP1R inv ag,GLP-1R agonist,PTHR1 ag
NC(=S)NN=C1CCCCCCCCC1,4.5µM*,2.8µM*,12%,-24%
CCCCN(CC)C(=O)c1cc2c(=O)n3ccccc3nc2n1C,194%,57%,/,-2%
CC1C/C(=N\NC(N)=S)c2cc(Cl)ccc2S1 (centres undefined),2.2µM*,?,-16%,-16%
Cc1ccc(N2C(=O)C(CN(C)C)C2c2ccccc2)cc1 (centres undefined),-6%,11µM*,16%,-4%[57.5 µM]
O=C(CC(c1ccccc1)(c1ccccc1)c1ccccc1)N[C@@H](Cc1ccccc1)C(=O)O,2%,?,-2%,i
O=C(OCc1ccccc1)/C(=C/c1cccc(Br)c1)NC(=O)c1ccco1,12%,10µM*,-3%,-37%
COc1ccc(CCC(=O)NCc2nc3cccnc3n2Cc2ccccc2)cc1,6%,6%,/,i
CCCN(CCC)C(=O)Cn1c(=O)n(-c2ccc(Cl)c(Cl)c2)c(=O)c2c(C)c(C(=O)N(C)C)sc21,-2%,15%,/,?
CC1=NN(C(=O)CSCc2ccccc2)C(O)(c2ccc(Cl)cc2)C1 (centres undefined),17%,?,-4%,-95%
CC1=C(CO)C(=O)OC([C@@H](C)C2CC[C@H]3C4C[C@H]5O[C@]56[C@@H](O)C=CC(=O)[C@]6(C)C4CC[C@]23C)C1 (some centres undefined),13µM*,10%,-19%,-52%
CCN1CC(CN(C)Cc2nc(-c3ccc(OC)c4ccccc34)oc2C)CC1=O (centres undefined),?,10µM*,15%,-2%
Oc1c(Br)cc(Br)cc1/C=N/NC(=S)N[C@H]1CC2C=CC1C2 (some centres undefined),21%,3.5µM*,0%,-17%
Cc1cc(Nc2cccc(Cl)c2)nc2ccc(NC(=O)COc3ccc(Cl)cc3)cc12,-2%,-21%,-1%,-7%
CCCCN(CCCNC(=O)c1cc(Nc2cccc(SC)c2)nc2ccccc12)Cc1ccccc1,1%,?,/,-16%
Cc1ccc2c(=O)cc(C(=O)Nc3c(C)n(C)n(-c4ccccc4)c3=O)oc2c1,0%,10%,/,i
Cc1ccc(Nc2nc(NCc3ccco3)c3ccccc3n2)cc1,?,2.5µM*,4%,-32%
CCc1ccc(CNC(=O)c2ccc(NC(=O)N3CCCCc4ccccc43)cc2)cc1,1%,9%,/,i
CCCNCC1C(Oc2ccc(Cl)cc2Cl)C(=O)N1c1cccc(C)c1C (centres undefined),?,?,0%,-1%
OC[C@@H]1CN(Cc2ccc(-c3ccccc3)cc2)C[C@H](n2cnc3c(Nc4ccccc4)ncnc32)O1,-30%,4.5µM*,-1%,-51%
Cc1cc2cc(CNC(=S)Nc3ccc(OC(F)(F)F)cc3)ccc2[nH]1,?,11µM*,-3%,i
Cc1ccccc1NS(=O)(=O)c1ccc2[nH]cc(C(=O)NC(C)c3ccccc3)c(=O)c2c1 (centres undefined),-12%,?,/,-10%
Cc1ccccc1OCCSc1nc2ccc(NC(=O)c3ccccc3)cc2s1,-7%,2.8µM*,/,i
c1ccc2cc(CSCc3nc4ccccc4[nH]3)ccc2c1,?,10µM*,-2%,-17%
Cc1cccc(NC(=S)NCc2ccccn2)c1,?,?,0%,i
CCC(C)(C)c1ccc(CC(C)CN2C[C@@H](C)O[C@@H](C)C2)cc1 (some centres undefined),/,/,-2%,/
CCOc1ccccc1CNC(=O)c1cc2c(=O)n(Cc3ccccc3)ccc2nc1C,-2%,?,/,-94%
O=C1[C@@H]2Cc3c([nH]c4ccccc34)C(c3cccc(Br)c3)N2C(=O)CN1C1CCN(Cc2ccccc2)CC1 (some centres undefined),?,3.2µM*,4%,i
O=C(Nc1ccc(C(F)(F)F)cc1)C1CCCN(c2cnccn2)C1 (centres undefined),-4%,-24%,/,i
Cc1cc(C)c(CN2C(=O)c3ccccc3S(=O)(=O)c3ccc(C(=O)OCC4CCCO4)cc32)c(C)c1 (centres undefined),12%,-22%,/,-13%
